Measurements reported in PubChem BioAssay AID2546 (National Center for Advancing Translational Sciences (NCATS), 2010).
The campaign covered roughly 310,000 compounds. About 11,000 (3.5%) were called active. Inconclusive results (about 8%) are left out. This is one part of a sample in which actives are shown more often than they occur. Values without a mark were called inactive. The call rests on the fitted dose curve; in most records, active means well fitted inhibition curve with a large enough effect; inconclusive means small, poorly fitted or top-dose-only effect, or effect the other way; inactive means flat fitted curve, though single readings scatter.

Test: VP16 counterscreen qHTS for inhibitors of ROR gamma transcriptional activity;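 further: Gal4-VP16 expression switched on by copper sulfate through the metallothionein promoter; nearly all actives have a fitted effect of over 50% in size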
Details: Drosophila S2 Gal4-VP16 UAS-luciferase, luminescence, 20 h; series mostly up to 53.6 µM; activity, negative = inhibition: at the top concentration
On the % scale 0 is the no-effect control and ±100 the full control effect; potency means the concentration at half of the fitted maximal effect.

Row | SMILES | activity, negative = inhibition | Potency
1 | Cc1ccn(CCC(=O)N2c3ccccc3CC2C)n1 (stereo not given) | 1.99% | 
2 | CCCc1nc2sc3c(c2c(=O)n1NC(=O)CCCl)CCCC3 | 10.2% | 
3 | CCOC(=O)C1=C(c2ccc(OC)cc2)C(=O)c2ccccc2C1=O |  | 4.47 µM (active)
4 | N#C/C(C(=O)N1CCOCC1)=C1/SC(Cc2ccc(F)cc2)C(=O)N1c1ccccc1 (stereo not given) | 1.31% | 
5 | CC(=O)Nc1ccc(S(=O)(=O)NNC(=O)CCc2ccccc2)cc1 | 2.51% | 
6 | COc1ccc(C(=O)NC(=S)Nc2ccccc2N2CCN(S(C)(=O)=O)CC2)cc1OC | 0.0024% | 
7 | Fc1ccc(-c2ccc(NCCN3CCOCC3)nn2)cc1 | -0.209% | 
8 | O=[N+]([O-])c1cccc2ncccc12 | 21.2% | 
9 | COc1ccccc1/C=N\Nc1cc(C)nc(-n2nc(C)cc2C)n1 |  | 0.355 µM (active)
10 | Cc1ccc(OCc2cc(C(=O)N(C)CCc3ccccc3)no2)cc1C | -6.16% | 
11 | C/C(=N\NC(=S)NCc1ccccc1)C1CCCCC1 |  | 1 µM (active)
12 | COc1cccc(CNC(=O)Cn2c(=O)oc3cc(S(=O)(=O)N4CCCCC4)ccc32)c1 | 0.42% | 
13 | CCn1c(=S)sc2c(=O)n(CC(=O)Nc3cccc(Br)c3)c(C)nc21 | -2.31% | 
14 | COc1ccc2cc(C(=O)C3CCCN(C(=O)c4sc(C)nc4C)C3)ccc2c1 (stereo not given) | -3.81% | 
15 | C=CCn1c(=S)[nH]c2scc(-c3ccco3)c2c1=O |  | 7.94 µM (active)
16 | CCC(=O)Nc1ccc2nn(-c3ccc(F)cc3)nc2c1 | -9.79% | 
17 | CCCCNc1nc2c(c(=O)n(C)c(=O)n2C)n1Cc1cccc(OC)c1 |  | 4.47 µM (active)
18 | O=C(Nc1ccc(C(=O)O)cc1)/C(=C/c1ccc([N+](=O)[O-])cc1)NC(=O)c1ccccc1 | 2.72% | 
19 | Cc1cc(C)nc(-n2nc(C)cc2NC(=O)c2ccc(F)cc2F)n1 |  | 3.16 µM (active)
20 | COc1ccccc1CCNS(=O)(=O)c1cc2c3c(c1)C(C)C(=O)N3CCC2 (stereo not given) | 1.36% | 
21 | Cc1cc(OCc2cc(C(=O)NCc3cc(C(C)C)no3)no2)cc(C)c1Cl | -8.7% | 
22 | COc1ccc(CSc2nnnn2-c2ccc(O)cc2)cc1F | -0.122% | 
23 | CC(=O)Nc1cccc(NC(=O)CSc2nccn2Cc2ccc(F)cc2)c1 | -5.44% | 
24 | O=S(=O)(c1cccc(-c2nnc3n2CCCCC3)c1)N1CCOCC1 | -5.04% | 

Row | SMILES | activity, negative = inhibition | Potency
25 | O=C(CCCC(=O)N1CCN(c2cccc(Cl)c2)CC1)c1ccccc1 | 1.45% | 
26 | Cc1ccc(NC(=O)c2cc(-c3ccccc3O)n[nH]2)cc1C | -8.32% | 
27 | Cc1cccc(CCNS(=O)(=O)c2ccc3c(c2)NC(=O)CO3)c1 | 10.3% | 
28 | COc1ccc(C(=O)NC2CC2)cc1OC1CCN(C/C=C/c2ccccc2)CC1 | -1.34% | 
29 | Cc1cccc(NC(=S)NCCN(C2CCCCC2)C2CCCC2)c1 | -73% | 
30 | COc1cccc(/C=N/Nc2ncc(C(F)(F)F)cc2Cl)c1O |  | 3.16 µM (active)
31 | CCC1CCCCN1C(=O)CSc1nc2c(c(=O)n1C)SC(C)C2 (stereo not given) | 20% | 
32 | O=c1cc(-c2ccc(O)cc2)oc2c(-c3cc(-c4cc(=O)c5c(O)cc(O)cc5o4)ccc3O)c(O)ccc12 | -14.7% | 
33 | O=C1CCN(C(=S)NCCc2ccccc2)CC1 | 2.45% | 
34 | CCN(C(=O)CN1C(=O)/C(=C/c2ccc(F)cc2)SC1=S)C1CCS(=O)(=O)C1 (stereo not given) | -1.96% | 
35 | COc1ccc(C(=O)c2c(C)c(CCC#N)n3ccccc23)c(OC)c1 | 1.13% | 
36 | COc1ccc(NC(=O)CS(=O)(=O)c2ccccc2)cc1 | 6.5% | 
37 | O=C(COC(=O)c1cccs1)NCc1cccs1 | 28.5% | 
38 | Clc1ccc(C(Cn2ccnc2)OCc2ccsc2Cl)c(Cl)c1 (stereo not given) |  | 15.8 µM (active)
39 | C/C(=N\NC(=O)c1ccc(C)cc1)C1C(=O)c2ccccc2C1=O |  | 0.562 µM (active)
40 | CC(=O)Nc1cccc(C(=O)Nc2nc(C)cs2)c1 | -5.52% | 
41 | CCOc1ccc(S(=O)(=O)Nc2ccc(S(=O)(=O)Nc3cc(OC)ccc3OC)cc2)cc1 | 6.25% | 
42 | CCn1ccnc1CN1CCCC(C(=O)c2ccc3c4c(cccc24)CC3)C1 (stereo not given) |  | 4.47 µM (active)
43 | Cc1onc(-c2ccccc2)c1C(=O)NNC(=S)NC(=O)c1ccc(F)cc1 |  | 2 µM (active)
44 | COc1ccc(/C=C2\SC(=S)N(CCC(=O)Nc3cccc(C(=O)O)c3)C2=O)cc1OC | -1.72% | 
45 | CC1CCN(c2ccc(C(=O)NCc3ccc4c(c3)OCO4)cc2[N+](=O)[O-])CC1 | 2.28% | 
46 | NC(=O)c1cc2ccccc2o/c1=N/NC(=O)c1cccc(F)c1 | -20.1% | 
47 | COCCNC(=S)N(CCc1c(C)[nH]c2ccc(C)cc12)Cc1cccnc1 | 1.9% | 
48 | COc1ccc(C2CC(c3ccccc3)Nc3ncnn32)cc1 (stereo not given) | 4.97% | 

Row | SMILES | activity, negative = inhibition | Potency
49 | Cc1noc(C)c1-c1ccc2ncnc(NCc3ccc4[nH]ccc4c3)c2c1 | -7.96% | 
50 | Cc1cc(C2=NNC(=Nc3ccc(S(=O)(=O)N4CCOCC4)cc3)SC2)c(C)n1CC1CCCO1 (stereo not given) | 2.49% | 
51 | C=CCn1c(C23CC4CC(CC(C4)C2)C3)n[nH]c1=S |  | 2.51 µM (active)
52 | CC1CCN(Cc2nc(-c3ccc(Cl)cc3)no2)CC1 | -21.9% | 
53 | CC(C)c1ccc(C(=O)OC2CCOC2=O)cc1 (stereo not given) | 13.4% | 
54 | CC(=O)Nc1ccc(S(=O)(=O)N(C)CC(=O)NCCC2=CCCCC2)cc1 | -2.68% | 
55 | CCOC(=O)C1(Cc2ccccc2C)CCCN(C(=O)c2ccc(COC)o2)C1 (stereo not given) | 11.1% | 
56 | Cc1ccc(N/C=C/C(=O)c2ccccc2)cc1C | -55.9% | 
57 | CC(=O)c1c(C)[nH]c(=S)c(C#N)c1-c1ccc(F)cc1 | -8.92% | 
58 | CC(C)(C)OC(=O)NNc1c2ccccc2nc2ccccc12 | -22.6% | 
59 | CCn1c2ccccc2c2cc(NC(=O)CNC)ccc21 | 1.69% | 
60 | CCN(C(=O)COc1ccc(C(=O)c2ccccc2)cc1)c1ccccc1 | 0.177% | 
61 | COc1ccc(-n2cc(-c3ccccc3)c3c(=S)nc[nH]c32)cc1 |  | 1.12 µM (active)
62 | CCN(CC)CCCNC(=O)c1cc2c(=O)[nH]c3ccc(C)cc3c2s1 | -1.31% | 
63 | CC(=O)N/C(=N/c1nc(C)cc(C)n1)Nc1ccc(F)cc1F | 5.33% | 
64 | O=C(O)[C@@H]1CCCN1c1ncnc2sc3c(c12)CCC3 | -4.98% | 
65 | Fc1ccccc1/C=C1\CCCC2=C1Nc1ncnn1C2c1ccccc1F (stereo not given) |  | 3.98 µM (active)
66 | Cc1ccc(NS(=O)(=O)c2ccc3c(c2)n(C)c(=O)c(=O)n3C)c(C)c1 | -22.3% | 
67 | CC1(C)Cc2c(cnn2-c2cccc(F)c2)C(NC(=O)c2cc[n+]([O-])cc2)C1 (stereo not given) | -7.81% | 
68 | CCCC(C)NC(=O)C1CCN(C(=O)C2CC(=O)N(c3ccc(C)cc3)C2)CC1 (stereo not given) | 12.6% | 
69 | c1csc(-c2nc(-c3ccncc3)no2)c1 | -4.55% | 
70 | COc1ccc(C(=O)NCc2nnc(SCC(=O)Nc3cccc(OC)c3)o2)cc1 | -0.7% | 
